Screening results from PubChem BioAssay.
CHX counter – Cycloheximide Counterscreen for Small Molecule Inhibitors of Shiga Toxin; cell reporter, cycloheximide protein synthesis inhibition counterscreen; max response, %; 12% of 300,000 active; AID 2314, 2010; in the data active means max response mostly above about 13%, no sharp cut-off; inactive means mostly below about 14%; further: read at 38.3 µM for the half of the compounds with a filed dose; 0% is about no effect
Pf growth 48h – Primary qHTS for delayed death inhibitors of the malarial parasite plastid, 48 hour incubation; P. falciparum luciferase growth in erythrocytes, 48 h; Potency, µM (series often up to 28.7 µM), for the others: at the top dose activity change, negative = inhibition, usual class: inhibitors; 5.9% of 310,000 active; AID 504832, 2011; further: potency means the concentration at half of the fitted maximal effect; on the % scale 0 is the no-effect control and ±100 the full control effect
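Compounds are pin-transferred into medium, infected erythrocytes (2% hematocrit, 0.1% parasitemia final) are added, and plates sit one parasite generation at 37 C in 5% CO2. Detection reagent is then added and luminescence measured.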
HCV inhibitor – qHTS Assay for Inhibitors of Hepatitis C Virus (HCV); AID 651820, 2012; Huh7.5.1 HCVcc-Cre infection, luciferase reporter, 44 h; Potency, µM (series often up to 41.8 µM), without a hit: at the top dose activity change, negative = inhibition, most hits filed as inhibitors; 3.4% of 340,000 active; further: potency means the concentration at half of the fitted maximal effect; on the % scale 0 is the no-effect control and ±100 the full control effect
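Luciferase read-out (15 sec integration) after a 15 min room-temperature substrate step quantifies HCVcc-Cre infection. Cells, 1,000 per well, had compound added 4 h post-plating, then virus at ~0.5 moi, and were cultured 44 h.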
Shiga inhibitor – A qHTS for Small Molecule Inhibitors of Shiga Toxin; Vero cells, Shiga toxin protein synthesis inhibition reporter; inhibition, % at 38.7 µM; 9.2% of 290,000 active; in the data active means inhibition mostly above about 28%, no sharp cut-off; inactive means mostly below about 43%; further: 0% is about no effect
AMA1-RON2 inh – qHTS for Inhibitors of AMA1-RON; Towards Development of Antimalarial Drug Lead: Primary Screen; Plasmodium falciparum AMA1 (3D7) - RON2 peptide interaction; AlphaScreen AMA1-biotinylated RON2 peptide binding; Potency, µM (series often up to 58.2 µM), without a hit: at the highest dose activity change, negative = inhibition, most hits filed as inhibitors; 0.2% of 360,000 active;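 further: potency means the concentration at half of the fitted maximal effect; 0% = vehicle wells and -100% = peptide control; nearly all actives have a fitted effect of over 45% in size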
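AMA1 (3D7) with his tag at 25 nM final met compounds first, then biotinylated RON2 peptide at 25 nM; detection used donor plus acceptor beads, 10 µg/mL apiece, read by AlphaScreen after 30 min at room temperature.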
Pf growth 96h – Primary qHTS for delayed death inhibitors of the malarial parasite plastid, 96 hour incubation | P. falciparum luciferase reporter growth, 96 h | Potency, µM (top dose mostly 28.7 µM), inactives show at the highest dose activity change, negative = inhibition, most hits filed as inhibitors | 6.9% of 320,000 active; further: potency means the concentration at half of the fitted maximal effect; on the % scale 0 is the no-effect control and ±100 the full control effect
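Compounds incubated with erythrocytes infected by luciferase-expressing P. falciparum (2% hematocrit, 0.05% parasitemia final) for 96 hours, 37 C in 5% CO2. Growth inhibition scored as decreased luciferase luminescence.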
Active calls of the source: *; ? = inconclusive; . = not tested or not shown; + = active, no number; [ ] = dose if it differs, or a comment. Sampled rows, rich in hits. Any-hit rate of the full collection: about 21%. Unless noted, the call rests on the fitted dose curve; in most records, active means well fitted curve in the direction sought with a large enough effect; inconclusive means small, poorly fitted or top-dose-only effect, or another doubt; inactive means no such curve, though single readings can be large; an effect the other way counts as inactive or inconclusive.

SMILES | CHX counter | Pf growth 48h | HCV inhibitor | Shiga inhibitor | AMA1-RON2 inh | Pf growth 96h
Nc1cc2c(cc1Cl)-c1ccccc1C2=NO | . | . | 5.01µM* | . | -0.2% | .
CCOc1ccccc1OCCCOc1ccc(C)cc1Br | 40.9* | -22.2% | -26.8% | 70.1* | 86.8% | 23.6%
Cc1ccc(C2(C)NC(=O)N(CC(=O)NC(C)c3ccccc3)C2=O)cc1 (centres undefined) | -3.9 | -2.5% | 24.8% | -11.2 | 8.9% | -7.2%
COc1ccc(OC)c(C2C(C(=O)c3cccs3)=C(O)C(=O)N2c2cc(C)on2)c1 (centres undefined) | 34.8* | 22.6% | 7.4% | 90.1* | -2.7% | 6.3%
Cc1cc(NC(=O)CCN2CCCCC2)ccc1Br | -2.3 | 10.0% | -20.0% | 1.2 | 5.0% | 2.62µM*
Cc1ccc(/C=N/NC(=O)c2cccnc2)s1 | 18.4* | 16.2% | 15.6% | 58.4* | 18.9% | ?
COc1ccc(NCc2nnc(SCC(=O)c3ccc(OC)cc3)o2)cc1 | -1.7 | 13.2% | ? | -5.8 | 8.3% | .
CC(=O)CCc1c(C)[nH]c2ccccc2c1=O | -1.6 | -20.4% | 5.4% | -10.0 | ? | .
O=C(NCC1(N2CCCCC2)CCCCC1)c1cccc(NS(=O)(=O)c2ccccc2)c1 | . | ? | -10.4% | . | 1.8% | ?
CCOC(=O)C1CCN(C(=O)c2ccccc2NS(=O)(=O)c2ccccc2)CC1 | -1.7 | 22.5% | 22.4% | 18.6 | 4.6% | -59.6%
Oc1ccc(N=Nc2n[nH]c(-c3ccc(Cl)cc3)n2)cc1 | 22.6* | 10.8% | -13.1% | 81.6* | 85.8% | ?
CC(SCc1ccccc1)C(=O)Nc1ccc(F)cc1 (centres undefined) | 19.7 | ? | -2.6% | 36.3 | -5.8% | ?
CC(=O)OC(C(=O)Nc1nccs1)c1ccccc1 (centres undefined) | -2.6 | 10.6% | 2.4% | -12.5 | -6.3% | -17.3%
CCOc1ccc(N(CC(=O)Nc2ccc(OC)cc2OC)S(=O)(=O)c2c(C)[nH]c(=O)[nH]c2=O)cc1 | -4.5 | ? | 4.6% | -4.0 | 10.8% | 33.1%
Nc1nonc1-n1nnc(C(=O)N/N=C/c2ccc3c(c2)OCO3)c1CSc1ccccc1 | -0.8 | 28.8% | -8.7% | -3.4 | -6.1% | 1.4%
O=C(NNCc1ccc(O)cc1)c1ccccc1Cl | 45.5* | 97.8% | 0.4% | 38.8* | -2.0% | 107.1%
CC(C)CC1NC(=O)c2cc3ccccc3cc2-n2c1nc1ccc(Cl)cc1c2=O (centres undefined) | . | . | . | . | -1.5% | .
O=C(Cc1ccc(Br)cc1)Nc1ccc2[nH]ncc2c1 | -0.9 | 46.9% | -24.7% | . | 0.8% | 6.8%
CCOc1ccc(OCc2ccc(C(=O)N3CCCCC3)o2)cc1 | 23.2* | -19.7% | ? | 40.4* | -4.5% | -19.0%
Cc1nc(CCNC(=O)CC2C(=O)NCCN2Cc2ccccc2)nc2c1CCC2 (centres undefined) | 0.6 | 2.7% | 10.8% | 20.5 | 25.4% | 12.1%
CCCN1Cc2cccc(C(=O)NCCc3cccc(C)c3)c2C1=O | -8.9 | ? | -29.8% | 3.5 | -2.3% | 118.3%
COc1ccc(CNc2cc(C)ccn2)cc1 | 37.5* | -1.8%[0.00184 µM] | ? | 97.3* | 0.0% | ?
COc1ccc(S(=O)(=O)N2Cc3ccccc3CC2C(=O)Nc2ccc3c(c2)OCO3)cc1 (centres undefined) | 46.5* | ? | ? | 79.2 | -7.2% | ?
CC1C(=O)N2CCCc3cc(NC(=O)C(=O)NCCCc4ccccc4)cc1c32 (centres undefined) | . | 11.7µM* | ? | . | -25.7% | ?
O=C(Nc1nc2ccccc2[nH]1)c1ccccc1O | 36.8* | -10.2%[0.00184 µM] | 13.5% | 97.2* | 115.6% | 2.8%
SMILES | CHX counter | Pf growth 48h | HCV inhibitor | Shiga inhibitor | AMA1-RON2 inh | Pf growth 96h
COc1ccc(NC(C)C(=O)N/N=C/c2ccc([N+](=O)[O-])s2)cc1 (centres undefined) | -1.5 | ? | ? | -18.8 | -13.1% | 26.7%
O=C(Nc1cccc(S(=O)(=O)N2CCCC2)c1)c1ccco1 | . | . | ? | . | 0.0% | .
CCOc1ccc(N2C(=O)CC(N(C)Cc3ccccc3)C2=O)cc1 (centres undefined) | 9.1 | -9.1% | 19.4% | 1.4 | 9.9% | 8.7%
COc1cccc(OC)c1CC1SC(=O)NC1=O (centres undefined) | 11.4 | 5.5% | -4.6% | 14.7 | 13.6% | 4.5%
COc1cc(C(CCN2CCCC2)c2c(OC)cc(OC)c3c2OC(=O)CC3c2ccc(N(C)C)cc2)cc(OC)c1OC (centres undefined) | -5.5 | . | . | -9.8 | . | .
CC(=O)Oc1cccc(/C=c2\sc3nc(-c4ccco4)nn3c2=O)c1 | 3.6 | -3.2% | 17.3% | -6.9 | -13.1% | ?
Cc1ccc(Cl)c(OCC(=O)NC2CCN(Cc3ccccc3)CC2)c1 | . | -20.5% | ? | . | -3.6% | -2.4%
Cc1onc(-c2ccccc2)c1NC(=O)N(Cc1ccccc1)C(C)C | -2.3 | ? | 3.8% | 1.8 | 1.4% | ?
Cc1ccc(-n2nc3cc(C)c(NC(=S)NC(=O)/C=C/c4ccco4)cc3n2)cc1 | 70.4* | 117.2% | ? | + | -9.1%[2.32 µM] | -18.3%
C=Cc1cc(OC)c2c(c1)c(=O)oc1c2cc(OC)c2c(O)ccc(C3OC(C)C(O)C(C)(O)C3O)c21 (centres undefined) | . | . | 1µM* | . | -10.7% | .
O=C(CNC(c1ccccc1)c1ccccc1)Nc1cc([N+](=O)[O-])ccc1Cl | -3.3 | ? | -19.4% | -9.0 | -8.7% | 13.1µM*
O=C(CSc1nnc(CNc2ccc(F)cc2)o1)N1c2ccccc2Sc2ccccc21 | -2.5 | ? | 10µM* | -21.4 | -17.5% | ?
O=C(NC1CCCCC1)C(c1ccccc1)N(C(=O)c1csnn1)C1CCCC1 (centres undefined) | -1.1 | -16.8% | -10.1% | 4.6 | -4.4% | 1.8%
O=C1CN(c2ccccc2)C(=S)N1C(=O)c1ccccc1 | 46.4* | 182.9% | -16.2% | 47.4* | 52.2% | -7.7%
N#CCCCSc1ncccc1-c1nc2ccccc2[nH]1 | 28.0* | 33.8% | -18.9% | 73.7 | -3.5% | .
CCC(=O)Nc1cccc(C(=O)/C=C/c2ccccc2)c1 | 25.2* | 43.5% | -26.2% | 37.8 | -6.0% | ?
COc1ccc(C(O)P(=O)(OCCC(C)C)c2ccc(N(C)C)cc2)cc1 (centres undefined) | -3.5 | ? | 2.7% | -4.1 | -0.9% | -5.0%
C[C@H]1CN=C(N(C)C)N1CC1CCC(C(C)(C)C)CC1 (some centres undefined) | . | 7.38µM* | ? | . | 2.2% | ?
CCCCNC(=O)C1(C)CCN1C(=O)c1csnn1 (centres undefined) | . | . | . | . | -0.3% | .
